Source: PubChem
DT40 TDP1 no CPT: qHTS for Inhibitors of human tyrosyl-DNA phosphodiesterase 1 (TDP1): qHTS in cells in absence of CPT. DT40 Tdp1-/- hTDP1 cells, no CPT, ATP luminescence, 48 h. AID 686978, 2013. Potency, µM (titrated, usually from 46.2 µM), for inactives: top-dose activity change, negative = growth inhibition, hits mostly inhibitors. 15% of 420,000 active; further: potency means the concentration at half of the fitted maximal effect; nearly all actives have a fitted effect of over 55% in size
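Stably hTDP1-transfected Tdp1-null chicken DT40 cells were treated with library compounds minus camptothecin and grown for at least 48 hr at 37 °C, after which cellular ATP was quantified by luminescence.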
ELG1 repair inh: qHTS screen for small molecules that inhibit ELG1-dependent DNA repair in human embryonic kidney (HEK293T) cells expressing luciferase-tagged ELG1; 2.3% of 330,000 active; HEK293T ELG1-luciferase reporter, luminescence, 16 h; DNA damage induced by 5-fluorouridine; Potency, µM (titrated, usually from 46.1 µM), for the others: top-dose activity change, negative = inhibition, most hits filed as inhibitors; further: potency means the concentration at half of the fitted maximal effect; nearly all actives have a fitted effect of over 55% in size
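Quantitative HTS, concentration-response format. 2,000 cells/well co-treated with 5-fluorouridine and compound, 16 hr in 5% CO2 at 37 °C; ONE-Glo luminescence read after 30 min.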
IL-1B inflam inh: qHTS for Inhibitors of Inflammasome Signaling: IL-1-beta AlphaLISA Primary Screen; THP-1 LPS/ATP IL-1B secretion, AlphaLISA, 16 h; stronger effect = lower value; activity change, % at 57.5 µM; 4.7% of 360,000 active; in the data active means activity change below about -50%; inconclusive means mostly about -30% to -49%
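Secreted IL-1B measured by AlphaLISA bead assay after 16 h compound exposure of THP-1 cells; compounds (final up to 57.5 uM) added 1 h before LPS (250 ng/mL) and ATP (1.25 mM) stimulation; lower signal means less secretion.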
VP16 counter: VP16 counterscreen qHTS for inhibitors of ROR gamma transcriptional activity | Drosophila S2 Gal4-VP16 UAS-luciferase, luminescence, 20 h | Potency, µM (highest dose often 53.6 µM), without a hit: at the top dose activity, negative = inhibition, most hits filed as inhibitors | 3.5% of 310,000 active;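 further: Gal4-VP16 expression switched on by copper sulfate through the metallothionein promoter; potency means the concentration at half of the fitted maximal effect; nearly all actives have a fitted effect of over 50% in size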
RORg inh: qHTS for inhibitors of ROR gamma transcriptional activity. Nuclear receptor ROR-gamma (Mus musculus), P51450. Drosophila S2 Gal4-RORgamma UAS-luciferase reporter, 20 h. 5.4% of 310,000 active. Potency, µM (top dose mostly 53.6 µM), without a hit: at the top dose activity change, negative = inhibition, usual class: inhibitors; further: potency means the concentration at half of the fitted maximal effect; nearly all actives have a fitted effect of over 60% in size
Target sequence (P51450 whole entry, looked up, the tested form may be a part): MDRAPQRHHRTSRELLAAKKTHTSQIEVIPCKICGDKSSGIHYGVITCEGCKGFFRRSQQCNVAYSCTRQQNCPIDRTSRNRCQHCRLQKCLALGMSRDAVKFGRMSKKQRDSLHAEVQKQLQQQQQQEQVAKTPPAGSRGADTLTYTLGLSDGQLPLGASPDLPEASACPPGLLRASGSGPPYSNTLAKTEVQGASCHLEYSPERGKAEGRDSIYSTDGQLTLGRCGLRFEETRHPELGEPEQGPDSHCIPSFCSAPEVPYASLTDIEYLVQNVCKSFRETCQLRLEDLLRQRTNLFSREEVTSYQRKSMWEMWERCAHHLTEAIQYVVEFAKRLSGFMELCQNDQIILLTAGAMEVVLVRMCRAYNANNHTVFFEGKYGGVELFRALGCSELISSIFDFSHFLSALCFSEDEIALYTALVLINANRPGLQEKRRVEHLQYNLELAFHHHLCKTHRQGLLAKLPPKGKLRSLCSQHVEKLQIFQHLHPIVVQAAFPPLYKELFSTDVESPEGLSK
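Drosophila Schneider cells stably carrying a metallothionein-driven Gal4 DBD–ROR gamma fusion and a UAS-Photinus luciferase reporter were exposed to compound for 1 hr, then induced with copper sulfate (700 uM final) for 20 hr at ambient temperature before luminescence reading.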
TDP1 cell CPT: qHTS for Inhibitors of human tyrosyl-DNA phosphodiesterase 1 (TDP1): qHTS in cells in presence of CPT; 12% of 420,000 active; AID 686979, 2013; chicken DT40 Tdp1-/-;hTDP1 cells + 20 nM CPT, ATP luminescence, 48 h; Potency, µM (highest dose often 46.2 µM), without a hit: at the top dose activity change, negative = growth inhibition, hits mostly inhibitors; further: potency means the concentration at half of the fitted maximal effect; nearly all actives have a fitted effect of over 55% in size
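Cell growth measured by CellTiter-Glo luminescence after a minimum 48 h, 37 C compound exposure with 20 nM CPT in Tdp1-knockout DT40 cells stably expressing hTDP1, seeded 400/well; qHTS titration format.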
Active calls of the source: *; u = inconclusive; x = no result given; [ ] = another dose, or the depositor's remark. Shown are actives, neighbours in structure and some others; about 21% of the full set was active somewhere. Unless noted, the call rests on the fitted dose curve; in most records, active means well fitted curve in the direction sought with a large enough effect; inconclusive means small, poorly fitted or top-dose-only effect, or another doubt; inactive means no such curve, though single readings can be large; an effect the other way counts as inactive or inconclusive. On the % scale 0 is the no-effect control and ±100 the full control effect.

SMILES	DT40 TDP1 no CPT	ELG1 repair inh	IL-1B inflam inh	VP16 counter	RORg inh	TDP1 cell CPT
O=C(CSc1ncnc2sc3c(c12)CCCC3)N1CCC(c2noc3ccc(F)cc23)CC1	10µM*	-15%	4	-8%	-15%	11µM*
CCN(C(=O)Cn1nc(Cc2cccnc2)c2ccccc2c1=O)c1cc(C)ccc1C	23µM*	x	x	x	x	23µM*
COc1cccc(-c2nn(C)c3sc(C(=O)N4CCN(c5cccc(C)c5)C(C)C4)cc23)c1 (centres undefined)	23µM*	x	x	x	x	21µM*
COc1ccc(-c2ccc(CN3C(C(C)C)C(=O)N(Cc4cn(CC5CCCCC5)nn4)CCS3(=O)=O)cc2)cc1OC (centres undefined)	1.6µM*	x	u	x	x	u
Cc1cc(O)c2c(O)c3c(O)cccc3cc2c1	-24%	x	x	x	x	-6%
COc1cccc(Nc2ncc3nc(C)c(=O)n(-c4ccccc4)c3n2)c1	u	x	x	-2%	42%	u
S=C(NCc1ccccc1)Nc1ccc2cn[nH]c2c1	-13%	-14%	12	-1%	-15%	-1%
c1ccc(CNc2c(C3CCNCC3)nc3scc(-c4ccccc4)n23)cc1	-16%	x	-22	x	x	u
COc1ccc(-n2c(-c3ccccc3F)nc3c(cnn3-c3ccc(C)cc3)c2=O)cc1	13µM*	x	x	x	x	21µM*
CCCCNC(=O)Cn1c(=O)cc(C)c2c(C)nn(-c3ccc(CC)cc3)c21	-18%	x	x	x	x	-16%
N#C/C(=C/c1ccc(-c2ccc([N+](=O)[O-])cc2)o1)c1nnc(N2CCOCC2)n1-c1ccccc1	u	x	-7	x	x	u
O=C(N/N=C/c1ccc(Br)s1)c1cccnc1	-11%	6%	-5	16µM*	1.3µM*	-7%
C[C@@H]1CN([C@@H](C)CO)C(=O)CCCn2nncc2CO[C@@H]1CN(C)S(=O)(=O)c1cccs1	u	x	17	x	x	13%
CC1CCCN(S(=O)(=O)c2cc3c4c(c2)CC(=O)N4CCC3)C1 (centres undefined)	-25%	x	x	x	x	-24%
COc1ccc(OC)c(NS(=O)(=O)c2ccc(-c3coc(C)n3)cc2)c1	u	-3%	31	-10%	40%	u
Cn1c(=O)[nH]c(=O)c2c1nc(NN)n2CCOc1ccccc1	u	-11%	-18	4%	1%	-16%
COc1ccc(NC(=O)C(c2ccc(Cl)cc2)C(C)C)cn1 (centres undefined)	-16%	8%	-16	-5%	44%	-25%
Cc1ccc(O)c(C(=O)/C=C/c2ccc3c(c2)OCCO3)c1	16µM*	16%	-52*	7%	u	16µM*
O=C(C1CCN(S(=O)(=O)N2CCOCC2)CC1)N1CCN(c2ccc(F)cc2)CC1	10µM*	u	9	-7%	23%	8.2µM*
COC(=O)c1ccc2nc(-c3ccco3)c(Cc3ccccc3C(F)(F)F)n2c1	u	x	18	x	x	u
CCCNC(=O)C1(C)CCN1C(=O)c1ccc(C(C)(C)C)cc1 (centres undefined)	15µM*	x	23	x	x	u
CCOC(=O)CCN1C(=O)[C@H]2[C@H]3[C@H](O)[C@H](O)C/C(=N/OC[C@@H](O)COCc4ccco4)[C@@H]3CC[C@@H]2C1=O	x	x	x	-2%[10 µM]	1%[10 µM]	x
Cc1cc(C)c(CN2CCN(CCCn3cnc(C(=O)Nc4ccc(C)c(C)c4)n3)CC2)c(C)c1	15µM*	x	u	x	x	u
